PubChem BioAssay (NCI)
The panel holds about 83,000 compounds, 20% with a hit somewhere; the sample as a whole holds those more often.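 For each line, cells grew in 96-well plates with the test compound present at a single concentration for 48 hours.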 Values without a mark were called inactive. Calls of active or inactive are those of the source. The calls were made as follows: active = growth percent below 10; inactive = the rest.

What was measured:
Experiment in all cases: NCI-60 one-dose screen, 48 h (100 = growth as untreated, 0 = no growth, -100 = all killed)
Settings in all cases: 10 µM unless noted
NCI-H23 lung = system: NCI-H23 lung
NCI-H226 lung = system: NCI-H226 lung
NCI-H322M lung = system: NCI-H322M lung
HOP-62 NSCLC = system: HOP-62 NSCLC
NCI-H460 lung = system: NCI-H460 lung
HOP-92 NSCLC = system: HOP-92 NSCLC
NCI-H522 lung = system: NCI-H522 lung
A549/ATCC NSCLC = system: A549/ATCC NSCLC
786-0 renal = system: 786-0 renal
COLO 205 colon = system: COLO 205 colon

Structure (SMILES)	growth (NCI-H23 lung)	growth (NCI-H226 lung)	growth (NCI-H322M lung)	growth (HOP-62 NSCLC)	growth (NCI-H460 lung)	growth (HOP-92 NSCLC)	growth (NCI-H522 lung)	growth (A549/ATCC NSCLC)	growth (786-0 renal)	growth (COLO 205 colon)
COc1cc(N)c2ncccc2c1Cl	104%	96%	97.9%	102%	109%	101%	81.8%	103%	95%	116%
COc1cccc(C(=O)O)c1OC	109%	89.8%	95.6%	89.4%	101%	92.5%	87.2%	98.1%	96%	101%
C#CCSc1nnnn1-c1ccccc1	97.9%	82.5%	98%	105%	95.4%	50.5%	92.9%	64%	92%	113%
CCCCCCCCCCC(=O)CCCCCCCCCC	102%	103%	109%	92.3%	102%	148%	96.7%	98.4%	99.1%	107%
Nc1ccn(C2CC(N)C(CO)O2)c(=O)n1 (stereo not given)	80.1%	85.1%	96.6%	69.1%	34.5%	95.7%	77.9%	75.6%	94.1%	97.7%
Nc1c(Br)cc(O)c2c1C(=O)c1ccccc1C2=O	32.8%	108%	98.7%	117%	102%	70.9%	54%	96.1%	106%	135%
CCN(CC)c1ccc2nc3ccc(N=Nc4ccc(N(C)C)cc4)cc3[n+](-c3ccccc3)c2c1	-64.9% (active)	-36.9% (active)	25.2%	-87.9% (active)	-66.4% (active)	-14.6% (active)	-44.9% (active)	3.32% (active)	-56.8% (active)	-89.9% (active)
CCOC(=O)c1c(C)[nH]c(C)c1C=O	98.8%	99.6%	102%	86.9%	99.8%	81.9%	93.7%	67.3%	91.8%	110%
O=C(O)c1cccc(-n2ncc(Cl)c(Cl)c2=O)c1	107%	101%	117%	100%	101%	112%	36%	102%	109%	117%
c1ccc(Oc2c3ccccc3nc3ccccc23)cc1	8.18% (active)	47.9%	56.3%	16.1%	3.68% (active)	8.21% (active)	-27.4% (active)	34.1%	1.82% (active)	-10.5% (active)
CS(=O)(=O)c1ccc(/C=C\C(=O)O)cc1	106%	96.1%	108%	99.5%	94.3%	94%	99.5%	106%	108%	109%
O=C(Nc1ccc([N+](=O)[O-])cc1)C(=O)Nc1ccc([N+](=O)[O-])cc1	100%	96.9%	101%	81%	103%	95.4%	77.3%	67.7%	110%	101%
C/C(=N\Nc1ccc([N+](=O)[O-])cc1[N+](=O)[O-])c1ccc(Br)cc1	103%	96.6%	106%	108%	99.2%	94.5%	85.5%	84.8%	99.4%	104%
COc1cc(C(=O)NC(=S)NCc2ccncc2)cc(OC)c1OC	91.8%	86.4%	89.5%	107%	110%	89.2%	56.7%	99%	97.5%	95.3%
CCCCCC#CC(=O)O	109%	107%	98.7%	98.2%	110%	83.6%	90.6%	97%	99%	107%
CN(C(=S)S(=O)(=O)C12CC3CC(CC(C3)C1)C2)c1ccccc1	97.5%	93.3%	114%	116%	110%	71.2%	46.1%	95.1%	89.8%	88.5%
c1ccc(-c2ccc3ccccc3c2)cc1	100%	80.4%	85%	85.3%	102%	77%	57.1%	84.2%	112%	96.3%
CCCCCC/C=C\CCCCCCCCCc1cc(O)cc(OC)c1O	11.2%	24.2%	4.07% (active)	21.8%	8.62% (active)	-45% (active)	-76.8% (active)	16.8%	10.6%	-65.3% (active)
Nc1ccc(F)cc1F	103%	94.8%	97.4%	109%	105%	77.4%	102%	105%	98.6%	110%
ClCC(Cl)[C@@H]1CC2C=CC1C2 (stereo not given in full)	102%	91.7%	108%	109%	113%	99.7%	99.6%	89.1%	94.4%	127%

Structure (SMILES)	growth (NCI-H23 lung)	growth (NCI-H226 lung)	growth (NCI-H322M lung)	growth (HOP-62 NSCLC)	growth (NCI-H460 lung)	growth (HOP-92 NSCLC)	growth (NCI-H522 lung)	growth (A549/ATCC NSCLC)	growth (786-0 renal)	growth (COLO 205 colon)
O=C(CCCl)OCCOc1ccccc1	96.2%	104%	97%	105%	104%	86.7%	98.2%	102%	99.4%	103%
O=C(N/N=C\c1ccc(Cl)cc1Cl)c1ccncc1	103%	102%	106%	112%	105%	87.9%	84.8%	91%	90.5%	118%
ClCC(Cl)C1CCC(Cl)C(Cl)C1 (stereo not given)	105%	119%	107%	111%	107%	105%	102%	98.2%	96.8%	109%
COc1cccc(C(=O)NNC(=O)c2cccc3ccccc23)c1	107%	105%	122%	97.7%	117%	97.2%	102%	96%	104%	108%
CN(C)CCOC(=O)Nc1ccc(Cc2ccc(NC(=O)OCCN(C)C)cc2)cc1	94.1% [100 µM]	111% [100 µM]	96.8% [100 µM]	97.7% [100 µM]	92% [100 µM]	32.7% [100 µM]	85.2% [100 µM]	75.8% [100 µM]	60.1% [100 µM]	84.2% [100 µM]
O=C(O)c1ccccc1Cc1ccc2c(c1)CCCC2	100%	92.5%	99.2%	111%	106%	107%	98.3%	94.9%	107%	112%
c1ccc2c(NCCCN3CCN(CCCNc4c5ccccc5nc5ccccc45)CC3)c3ccccc3nc2c1	-86.2% [100 µM] (active)	-26.2% [100 µM] (active)	-33.2% [100 µM] (active)	-32.5% [100 µM] (active)	-19.5% [100 µM] (active)	-26.4% [100 µM] (active)	-72.1% [100 µM] (active)	-24.8% [100 µM] (active)	-28.5% [100 µM] (active)	-52.6% [100 µM] (active)
O=S(=O)(O)c1ccc(O)c(C2CCCCC2)c1	112%	98.4%	103%	87.4%	108%	93.2%	98.5%	96.6%	91.1%	105%
OC1Cc2ccccc2C1	90.2%	101%	98.7%	95.7%	104%	68.7%	92.6%	97.1%	98.7%	98.8%
Cc1cccc(C)c1NC(=S)/N=C\c1c(O)[nH]c(=O)[nH]c1=O	104%	100%	98.5%	87.7%	105%	102%	86.4%	79.4%	101%	103%
CCOC(=O)C(COS(C)(=O)=O)(COS(C)(=O)=O)C(=O)OCC	99.5%	105%	101%	98.1%	109%	86%	96%	105%	108%	107%
O=S(=O)(O)c1cccnc1	115%	105%	84.6%	114%	109%	142%	109%	125%	103%	105%
CC(C)NC(=O)OCc1c(COC(=O)NC(C)C)c(-c2ccc(Cl)cc2)n2c1CCC2	36.5%	63%	62.8%	46.4%	24.6%	26.2%	51.2%	66.5%	36.4%	57.2%
O=C(Oc1ccccc1Cl)c1ccc(Cl)cc1Cl	101%	102%	107%	87.9%	102%	103%	98.8%	89.3%	95.9%	104%
CCOC(=O)CNC	101%	98.8%	96.9%	106%	106%	91.1%	123%	87.8%	101%	116%
Cn1/c(=N\N=C\c2ccccc2OCCO)sc2ccccc21	101%	88.3%	80.7%	106%	101%	82.5%	90%	102%	115%	91%
O=S(=O)(OCCOS(=O)(=O)c1ccccc1)c1ccccc1	95%	87.6%	97.6%	94.9%	97.6%	99.5%	90.5%	93.3%	93.5%	112%
O=Cc1ccc(O)c(O)c1	100%	95.9%	104%	97.1%	98.9%	84.9%	84.3%	89.4%	101%	95.4%
C/C=C/C1OCC(CC)C(CCC)O1 (stereo not given)	113%	111%	111%	111%	109%	110%	91.1%	88%	111%	114%
CCCC(=O)c1cccs1	95.3%	93.2%	112%	99.9%	105%	84.7%	107%	99.3%	92.1%	111%

Structure (SMILES)	growth (NCI-H23 lung)	growth (NCI-H226 lung)	growth (NCI-H322M lung)	growth (HOP-62 NSCLC)	growth (NCI-H460 lung)	growth (HOP-92 NSCLC)	growth (NCI-H522 lung)	growth (A549/ATCC NSCLC)	growth (786-0 renal)	growth (COLO 205 colon)
Oc1ccc(CCC2CCNc3ccccc32)cc1 (stereo not given)	65.3%	62.8%	91.1%	75.8%	83.8%	49.3%	68.8%	52.1%	82.2%	93.4%
NC(=O)OCCO	99.3%	99.5%	97%	105%	110%	102%	96.1%	99.7%	95%	113%
COc1ccc(Br)c(C=O)c1	91.4%	84.5%	89.8%	67.4%	101%	68.8%	98.2%	92.6%	69.3%	102%
Clc1ccc(-c2noc(/C=C\c3ccccc3)n2)cc1	101%	93.1%	87.1%	106%	109%	99.3%	87%	87.9%	99.4%	105%
O=S1(=O)c2ccccc2Oc2ccccc21	104%	100%	101%	93.4%	99%	90.4%	78.2%	95.4%	99.9%	109%
O=C(O)CSCC(=O)Nc1cc(C(F)(F)F)ccc1Cl	111%	109%	103%	105%	134%	104%	99.9%	106%	107%	121%
CCCCCC(=O)OCCC1CCCCC1	96.2%	101%	99.9%	98.6%	105%	70%	95%	98.4%	106%	101%
S=C(Sc1ccc(Cl)cc1)Sc1ccc(Cl)cc1	21.8%	-52.5% (active)	106%	47.9%	67.1%	-4.66% (active)	-83% (active)	45.5%	-14.5% (active)	-54% (active)
CCCCCCCCCCCCCCCCOc1ccccc1NC(=O)CC(C)=O	111%	105%	109%	112%	112%	96.4%	87.1%	91.7%	59.8%	131%
CC(c1ccccc1)N(C)C (stereo not given)	110%	95.3%	92.3%	87.9%	107%	111%	98%	106%	104%	103%
COc1c(CNC(=O)CCl)cc2[nH]c(C)cc2c1CNC(=O)CCl	57.2%	69.4%	67.4%	70.4%	31.5%	107%	-2.03% (active)	56.4%	68%	54.8%
Clc1ccc(C(SCc2ccccc2)SCc2ccccc2)cc1	86.1%	86.3%	111%	92.1%	98.3%	83%	80.5%	97.6%	111%	90.1%
CC1(C)CC(=O)C=C(N)C1	88.1%	103%	106%	103%	121%	109%	89.6%	94.8%	106%	134%
Cc1ccc(/C=N/NC(N)=S)s1	99.7%	99.1%	98.9%	102%	103%	100%	105%	109%	109%	104%
Cc1ccc(S(N)(=O)=O)cc1Cl	111%	105%	121%	110%	113%	101%	98.6%	92.9%	100%	104%
Cc1ccccc1CC(N)C(=O)O (stereo not given)	98.2%	115%	98.6%	103%	109%	92.3%	112%	107%	107%	114%
CC(C)(C)CC1(C)NC(=O)NC1=O (stereo not given)	103%	112%	126%	99.1%	120%	107%	150%	120%	98.7%	135%
Nc1ncc([N+](=O)[O-])cn1	102%	103%	95%	103%	111%	93.7%	71.2%	90.1%	105%	119%
Cc1nc(C)c(C(=O)O)cc1C(=O)O	101%	110%	126%	106%	112%	103%	108%	116%	112%	131%
